# A selection: hits, their analogues and other compounds. The true share with any hit is near 12%.
# Marburg entry inh: blocks Marburg virus binding to or entry into cells | 1.8% of 300,000 active | Potency, µM (doses to about 37.8 µM), hits mostly inhibitors | Marburg virus pseudotyped entry inhibition, cell reporter; calls by dose curve; tested in HEK293 cells
# CHX counter: affects cycloheximide protein synthesis inhibition readout, counter-screen; 12% of 300,000 active; cell reporter, cycloheximide protein synthesis inhibition counterscreen; max response, %; in the data active = max response mostly above about 13%, no sharp cut-off; inactive = mostly below about 14%; also: read at 38.3 µM for the half of the compounds with a filed dose
# Lassa entry inh: Lassa virus entry inhibition; Lassa virus pseudotype entry inhibition, cell reporter; Potency, µM (top dose mostly 37.9 µM), most hits filed as inhibitors; 1.2% of 300,000 active; calls by dose curve; tested in HEK293 cells; also: nearly all actives have a fitted effect of over 50% in size
# Shiga toxin inh: blocks Shiga toxin action in Vero cells; Vero cells, Shiga toxin protein synthesis inhibition reporter; inhibition, % at 38.7 µM; 9.2% of 290,000 active; AID 2315; in the data active = inhibition mostly above about 28%, no sharp cut-off; inactive = mostly below about 43%
# Hits are given with their value; . = inactive; ? = inconclusive; / = no result given; + = active, no number.
SMILES,Marburg entry inh,CHX counter,Lassa entry inh,Shiga toxin inh
Fc1ccc(/C=N/Nc2nc3ccccc3[nH]2)cc1F,/,36,/,118
COc1ccc(/C=C/c2cccc[n+]2C)c(O)c1,/,.,/,.
CC(NC(=O)c1ccccc1)C(=O)N/N=C/c1ccc(O)cc1 (configuration not stated),/,.,/,.
Cc1ccc(-n2nnnc2SCC(=O)Nc2ccccc2N2CCCCC2)cc1C,12.6µM,.,?,.
COC(c1ccccc1)c1nnc(CCC(=O)N(C)CCOc2ccccc2)o1 (configuration not stated),.,27.7,?,59.5
COc1ccc(CCCc2nnc(SCC(=O)Nc3ccc(C)cc3C)o2)cc1,.,/,.,/
COc1ccccc1CCNC(=O)C(=O)NCC1OCCCN1S(=O)(=O)c1ccc(F)cc1C (configuration not stated),.,.,?,.
CC1CCCN(C(=O)CNC(=O)c2ccco2)C1 (configuration not stated),/,33,/,53
O=C1CN(C(=O)c2ccc(S(=O)(=O)N3CCCC3)cc2)C(c2ccccc2)c2cc(Cl)ccc2N1 (configuration not stated),.,/,?,/
N#Cc1c(-c2ccc(Cl)cc2)n(O)c2ccccc12,8.91µM,/,12.6µM,/
CCN1CCN(C(=S)Nc2ccc([N+](=O)[O-])cc2)CC1,.,21,.,.
CCN(CC)c1ccc(/C=N/NC(=S)NC)c(O)c1,/,29.9,/,76.7
CC1Cc2ccccc2N1C(=O)CO/N=C/c1ccc(OC(F)F)cc1 (configuration not stated),.,.,?,.
CC(C)(C)C(=O)NC(=S)Nc1sc2c(c1C#N)CCCCC2,?,19,.,.
COC(=O)c1ccc(COC(=O)c2cccnc2Cl)cc1,.,37,.,.
Cc1cc(-c2ccccc2)nc(-c2ccccc2)c1C,.,26,.,.
Cn1c(=O)[nH]c(=O)c2c1nc(CN1CCN(Cc3ccccc3)CC1)n2CC(N)=O,.,.,/,.
O=C(CN1C(=O)NC2(CCCC2)C1=O)N1CCN(c2ccccc2O)CC1,.,/,.,/
O=C1c2ccccc2C(=O)N1CCc1nc(-c2ccncc2)no1,.,.,.,.
CS(=O)(=O)N1CCc2cc(C(=O)OCC(=O)c3ccccc3)ccc21,.,23,.,.
Cc1cccc(NC(=O)CSc2nc3ccccc3nc2N2CCC(C)CC2)c1,1.1µM,/,?,/
CC(=O)Nc1ccc2nc(NC(=O)c3ccc([N+](=O)[O-])o3)sc2c1,?,.,?,.
O=c1c2c([nH]c3ccc(Br)cc13)CCCC2,.,.,?,.
C=CCOC(=O)C1=C(C)NC(=S)NC1c1cccs1 (configuration not stated),?,.,?,.
O=C1C2CCCN2C(c2cccs2)N1c1ccc(Cl)cc1 (configuration not stated),?,.,7.3µM,.
SMILES,Marburg entry inh,CHX counter,Lassa entry inh,Shiga toxin inh
O=C(Nc1ccc2c(c1)CCC2)c1ccc(Cl)nc1,/,59,/,64
Cc1ccc(NC(=O)COC(=O)c2ccco2)cc1,/,37,/,54
CC1CCc2c(sc(NC(=O)c3ccc(Cl)cc3Cl)c2C#N)C1 (configuration not stated),/,/,.,/
CCOC(=O)/C=C(C)\C=C\c1c[nH]c2ccccc12,.,29.7,.,55.6
O=C(CSc1ncnc2nc[nH]c12)c1ccc(Cl)cc1,/,10.7,/,25.5
O=[N+]([O-])c1ccc(S(=O)(=O)N/N=C/c2ccc3c(c2)OCO3)cc1,.,31,.,50
CC(C)(C)C(=O)CSc1nnc(Nc2ccccc2)s1,?,33.8,?,.
COc1ccc(NC(=O)c2csc(C)c2)cc1OC,/,25,/,30
Cc1nnsc1C(=O)N/N=C/c1ccccc1,?,.,.,.
CC(C)c1ccc(NC2CCCN(C(=O)CCN3CCOCC3)C2)cc1 (configuration not stated),/,.,/,.
COc1ccc(NC(=O)Cn2c(SCc3ccc(F)cc3)nc3cccnc32)c(OC)c1,/,/,.,/
Cc1cccc(C)c1NC(=O)c1ccc([N+](=O)[O-])s1,.,.,.,.
COc1ccc(NC(=S)N2CCC(C(=O)c3ccc(C)cc3)CC2)cc1,/,8.9,/,.
COCCNC(=O)CNC(=S)N(CCCN1CCOCC1)Cc1cccs1,.,.,/,.
C=CCN(Cc1nc(-c2ccccc2)no1)C(=O)c1ccc2c(c1)OCO2,?,.,.,.
Cc1cc2n(n1)SC(Nc1ccc(F)c(Cl)c1)N2 (configuration not stated),.,31.6,.,+
COc1ccc(-n2nc(C(=O)NCC(=O)NCCN(C)C)c3ccccc3c2=O)cc1,/,.,/,.
Cc1c(Cl)cccc1NS(=O)(=O)c1ccc(-c2ccc(=O)[nH]n2)o1,?,.,.,.
O=C(Nc1ccsc1C(=O)O)c1cccc(Oc2ccccc2)c1,?,14,?,.
CCOc1ccc(OCCSc2nc3ccccc3o2)cc1,.,15.4,.,.
COc1ccc(NC(=O)COCC(=O)Nc2ccc(C)cc2)cc1,/,.,/,.
O=C(Nc1ccc(Br)cc1F)C1CCCO1 (configuration not stated),.,.,.,.
Cc1ccc(C(=O)Nc2ccc3c(c2)C(=O)N(CC2CCCO2)C3=O)cc1 (configuration not stated),.,.,?,.
